In PubChem BioAssay (NCI):
About 83,000 compounds went through this panel and 20% of them were active in at least one assay; those are over-represented in the sample as a whole.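 Method: cells in 96-well plates; compound added at one concentration; 48 h incubation; percent growth measured; values under 10 scored active.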 Values without a mark were called inactive. Active and inactive are the calls of the source.

These compounds were tested on MDA-MB-468 breast (assay: NCI-60 one-dose screen, 48 h (100 = growth as untreated, 0 = no growth, -100 = all killed)). Settings: 10 µM unless noted.

SMILES | growth
CC/C=C\C[C@H](O)C/C=C1/C(=O)C=C[C@@H]1C/C=C\CCCC(=O)NC | -47.4% (active)
Cc1cccc2c1NC(=O)C2(c1ccc(O)cc1)c1ccc(O)cc1 | -11% (active)
[2H]C([2H])([2H])Oc1ccc(F)cc1/C=C/C(=O)/C=C(/C=C/c1cc(F)ccc1OC([2H])([2H])[2H])OB(F)F | 69.5%
NC(C(=O)O)c1ccc([N+](=O)[O-])cc1 (stereo unspecified) | 111%
CNCCCNc1nc2ccccc2c2c(=O)c3cc(Cl)ccc3sc12 | 18.4%
COc1ccc(-n2c(/C=C/c3ccc(O)c(OC)c3)cc(/C=C/c3ccc(O)c(OC)c3)nc2=O)cc1 | 29%
